# Laboratory results reported in PubChem BioAssay.
# Calls of active or inactive are those of the source.
# How the values were obtained:
# [1] = A549 cell viability effects, profiling panel, calcein-AM fluorescence, 48 h, basal (AID 1162); settings: higher = more signal
# [2] = adipocyte viability effects, profiling panel, cell-based, 3T3-L1 adipocytes, calcein-AM fluorescence, 48 h, basal (AID 1163); settings: 3T3-L1 adipocytes viability, higher = more signal
# [3] = HepG2 cell viability effects, profiling panel, calcein-AM fluorescence, 48 h, basal (AID 1164); settings: higher = more signal
# [4] = MM1S cell viability effects, profiling panel, calcein-AM fluorescence, 48 h, basal (AID 1165); settings: higher = more signal;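 further: viability of MM1S multiple myeloma cells under basal unstimulated conditions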
# [5] = basal RPMI8226 viability, no added stimulus, profiling panel, cell-based, calcein-AM fluorescence, 48 h, PK04 Diversity Set (AID 1166); settings: RPMI8226 myeloma viability, higher = more signal;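 further: cells grown under basal conditions without added stimulus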
# [6] = basal HepG2 mitochondrial membrane potential changes, profiling panel, cell-based, JC-1 fluorescence, 24 h, 100 nL compound (AID 1167); settings: higher = more signal
# [7] = basal 3T3-L1 adipocyte mitochondrial potential changes, profiling panel, cell-based, JC-1 fluorescence, 3T3-L1 adipocytes, 24 h, 100 nL compound (AID 1168); settings: JC-1 mitochondrial fluorescence, higher = more signal, called active from +8 up or from −8 down
# [8] = basal RPMI8226 mitochondrial membrane potential changes, profiling panel, cell-based, JC-1 fluorescence, 24 h, 100 nL compound (AID 1169); settings: RPMI8226 myeloma, JC-1 mitochondrial potential fluorescence, higher = more signal
# [9] = basal MM1S mitochondrial membrane potential changes, profiling panel, cell-based, JC-1 fluorescence, 24 h, 100 nL compound (AID 1170); settings: higher = more signal
# [10] = A549 lung cancer cell viability effects, profiling panel, resazurin fluorescence, 24 h, PK04 Diversity Set (AID 1171); settings: higher = more signal, called active from +8 up or from −8 down
# Further: test concentration not given here.
SMILES,z-score [1],z-score [2],z-score [3],z-score [4],z-score [5],z-score [6],z-score [7],z-score [8],z-score [9],z-score [10]
CN(C)CCCCCCNC(=O)[C@H]1C[C@H]2C(=O)N3CCC[C@H]3C(=O)N2[C@H]1c1ccc(O)cc1,-0.79,0.627,-0.952,-0.567,-0.554,0.661,0.597 (inactive),0.262,0.538,-0.636 (inactive)
CC(C)[Si]1(C(C)C)O[C@@H](c2ccccc2)c2cc(-c3ccc(-c4ccc(Cl)c(Cl)c4)o3)nc(-c3ccccc3)c21,0.272,-0.277,0.428,-2.62,-3.09,-1.87,-1.06 (inactive),-0.395,-0.582,0.613 (inactive)
COc1ccc(-c2cc3c(c(-c4ccc(Oc5ccccc5)cc4)n2)[Si](C(C)C)(C(C)C)OC3)cn1,-0.599,-0.377,0.645,-1.19,-1.75,-1.43,-0.47 (inactive),-0.845,-0.973,1.07 (inactive)
C=C(CCCC)C(=O)CC[C@@H](OC(=O)c1ccccc1-c1ccccc1C(=O)O)c1ccc(OCCO)cc1,-0.465,1.22,0.515,-3.37,-3.04,-1.4,-1.03 (inactive),-0.659,-0.137,0.128 (inactive)
CC1(C)[C@@H]2CC(C(O)C3C=CC4C(=O)N(c5ccccc5)C(=O)C4N3Nc3ccc([N+](=O)[O-])cc3)=C[C@H]1C2 (stereo not given in full),-0.0923,-0.484,-0.0345,0.114,0.287,-1.41,-2.48 (inactive),0.428,-1.09,0.539 (inactive)
NC(=O)[C@@H]1[C@H]2C(=O)O[C@H](c3ccccc3)[C@H](c3ccccc3)N2[C@H](c2ccc(O)cc2)[C@@]12C(=O)Nc1ccccc12,-0.343,0.956,-0.19,-0.647,-0.07,-0.376,-0.0789 (inactive),-0.902,-0.079,-0.0543 (inactive)
CCCCN1CC=CC23O[C@@H]4C=CCCOC(=O)C4[C@H]2C(=O)N(CCCCCCO)[C@@H]3C1=O (stereo not given in full),0.384,-0.585,0.441,1.51,-0.363,0.493,0.271 (inactive),-0.109,-0.399,-0.176 (inactive)
C=CCNC(=O)[C@@H]1[C@H]2C(=O)O[C@H](c3ccccc3)[C@H](c3ccccc3)N2[C@H](c2ccc(OCCO)cc2)[C@@]12C(=O)Nc1ccc(C#CCC(C(=O)OC)C(=O)OC)cc12,-0.305,1.09,0.22,-3.45,-4.16,0.644,1.39 (inactive),-0.907,-1.63,1.39 (inactive)
